Data on 33 compounds can be found in ChEMBL document CHEMBL3433997, “St. Jude Leishmania screening dataset” (2016).

One may read the inhibition as the relative decrease from the control value, in per cent.

Holding throughout (assay type): functional
In test [1] the target is Solute carrier family 2, facilitated glucose transporter member 1 (Homo sapiens) (UniProt P11166). As to the kind of experiment: ST_JUDE_LEISH: Cytotoxicity at 2uM final concentration against transgenic Leishmania Mexicana promastigotes LmGLUT1 that are glucose transport deficient and complemented with the human glucose transporter GLUT1. Activity is measured by DNA content using SYBR green in vitro.
Chain of Solute carrier family 2, facilitated glucose transporter member 1 (Homo sapiens) (P11166 whole entry): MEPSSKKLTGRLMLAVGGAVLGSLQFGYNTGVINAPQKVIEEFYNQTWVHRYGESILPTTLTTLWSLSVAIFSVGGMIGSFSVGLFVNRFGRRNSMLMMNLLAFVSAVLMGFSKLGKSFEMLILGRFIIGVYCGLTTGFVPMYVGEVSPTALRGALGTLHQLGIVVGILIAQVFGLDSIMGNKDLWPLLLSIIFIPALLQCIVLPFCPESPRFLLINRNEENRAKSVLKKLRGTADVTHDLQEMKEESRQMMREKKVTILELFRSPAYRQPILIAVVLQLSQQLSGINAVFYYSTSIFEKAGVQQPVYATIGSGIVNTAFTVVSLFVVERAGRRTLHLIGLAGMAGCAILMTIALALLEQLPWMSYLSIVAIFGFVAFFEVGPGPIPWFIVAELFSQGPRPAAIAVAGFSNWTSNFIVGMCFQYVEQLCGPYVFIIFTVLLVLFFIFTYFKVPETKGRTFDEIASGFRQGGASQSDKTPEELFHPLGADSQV

Test [2] addresses Hexose transporter 1 (Plasmodium falciparum) (UniProt O97467). Briefly: ST_JUDE_LEISH: Cytotoxicity at 2uM final concentration against transgenic Leishmania Mexicana promastigotes LmPfHT that are glucose transport deficient and complemented with the Plasmodium falciparum hexose transporter. Activity is measured by DNA content using SYBR green in vitro.
Test [3] has as its target Glucose transporter (Leishmania mexicana) (UniProt O61059). As to the kind of experiment: ST_JUDE_LEISH: Cytotoxicity at 2uM final concentration against transgenic Leishmania Mexicana promastigotes LmGT2 that are glucose transport deficient and complemented with the L. Mexicana glucose transporter 2. Activity is measured by DNA content using SYBR green in vitro.

For the compound `COc1ccc(NC(=O)c2ccc(Br)c(C)c2)cc1N1CCN(CCCCc2ccccc2)CC1`, the values for the inhibition in test [1], in test [2] and in test [3] were 1.19%, 0.21% and 0.85%, respectively.
For `CCc1cc(NC(=O)Nc2ccnc3ccccc23)ccc1OC`, in that order: 19%, 17.9% and 11.6%.
The like results for `O=C1C(=Cc2cc(Cc3ccccc3)ccc2O)SC(=S)N1Cc1ccccc1` were, in that order, 8.42%, 7.14% and 8.43%.
Take `CC(C)CCN1CCC(Oc2ccc(NC(=O)c3ccc4ncccc4c3)cc2Cl)C1` (centres undefined): the inhibition in test [1] worked out at 1.24%; in test [2] it was 2.56%; in test [3] it was 1.94%.
For `CCc1ccc(NC(=O)C=NNC(=N)N)cc1`, in that order: 1.51%, 1.46% and 1.17%.
For `CCN1CCC(N(Cc2ccc(-c3ccc(C(F)(F)F)cc3)cc2)C(=O)Cn2c(CCc3cccc(F)c3F)nc(=O)c3ccccc32)CC1`, in that order: 1.25%, 2.57% and 3.43%.
On to `CCN1CCN(c2cc(C)c3cc(NC(=O)c4ccc(OC)c(OC)c4)ccc3n2)CC1`, for which the inhibition stood at 0.58% in test [1], 0.53% in test [2] and 0.24% in test [3].
The like results for `COc1ccc(-c2nc(NC(=O)CSc3ccccc3)sc2C)cc1` were, in that order, 9.07%, 4.4% and 6.37%.
The like results for `COc1cccc(OC)c1C(=O)N1CCC2(CC1)C(=O)N(CC(=O)NC1CCCCC1)CN2c1ccccc1` were, in that order, 0.35%, 4.45% and 3.89%.
For `COC(=O)c1ccc(CN2CCC(N(Cc3cccc(Oc4ccccc4)c3)S(=O)(=O)c3ccc(NC(C)=O)cc3)CC2)cc1`, in that order: 0.23%, 0.78% and 0.32%.
For the compound `O=C(/C=C/c1ccc(Cl)c(Cl)c1)NCCCCCN1CCC(NC(=O)c2ccc(F)c(F)c2)CC1`, the inhibition in test [1] was 3.18%; in test [2] it was 5.17%; in test [3], 6.18%.
Take `Oc1ccc(Cc2cc(Oc3c(I)cc(CCc4ncc[nH]4)cc3I)ccc2O)cc1`: the inhibition amounted to 0.12% in test [1], 1.92% in test [2] and 1.23% in test [3].
The like results for `Cc1nnsc1C(=O)Nc1cccc(-c2cccc(-c3nc4ccccc4[nH]3)c2)c1` were, in that order, -1.84%, 0.03% and -2.07%.
In the case of `Cc1ccc(C)c(NC(=O)CC2C(=O)N(c3ccccc3)C(=S)N2Cc2ccco2)c1` (centres undefined), the inhibition turned out to be 4.9% in test [1], 5.73% in test [2] and 5.93% in test [3].
For `CCC(ON1C(N)=NC(N)=NC1(C)C)c1ccccc1` (centres undefined), the inhibition in test [1] was -1.61%; in test [2], -0.45%; in test [3], -3.19%.
The like results for `CC(ON1C(N)=NC(N)=NC1(C)C)c1ccccc1` (centres undefined) were, in that order, 5.91%, 4.22% and 6.95%.
For `NCc1cccc(-c2ccc3ccnc(N)c3c2)c1`, in that order: 0.01%, 0.05% and 1.2%.
With `CC(C)(C)c1ccccc1OCCCON1C(=N)N=C(N)NC1(C)C`, the inhibition turned out to be 38% in test [1], 59.3% in test [2] and 37.1% in test [3].
As for `Cc1ccc(Cl)cc1N1CCN(CCCNC(=O)C2CCN(c3nc4ccccc4[nH]3)CC2)CC1`, the inhibition was found to be 4.49% in test [1], 5.2% in test [2] and 5.6% in test [3].
With `O=S(=O)(NCCN1CCCC1)c1ccc(-c2ccc(CNCc3ccc(F)cc3)cc2)cc1F`, the inhibition in test [1] was 5.72%; in test [2] it was 5.82%; in test [3], 3.28%.
In the case of `Cc1c(N=O)cc(C(C)(C)C)c(O)c1C(=O)Nc1ccc([N+](=O)[O-])cc1Cl`, the inhibition in test [1] was 2.33%; in test [2] it was 5.18%; in test [3], -0.56%.
For `CCCCCCCCc1nc(C)c(Br)c(O)c1Br`, the results for the inhibition in test [1], in test [2] and in test [3] were 3.91%, 5.98% and 0.8%, respectively.
For `O=C(/C=C/c1ccc(Cl)c(Cl)c1)NCCCCCCN1CCN(C(=O)Nc2ccc(Cl)c(Cl)c2)CC1`, in that order: 2.42%, 2.46% and 4.14%.
For the compound `CC(=O)Nc1ccc(OCCCCN(Cc2ccccc2C(F)(F)F)c2ccc(C(F)(F)F)c(C#N)c2)c(Cl)c1`, the figures for the inhibition in test [1], in test [2] and in test [3] were 0.27%, 3.28% and 0.64%, respectively.
Consider `Cc1ccc(C)c(Cn2ccc3nc(N)nc(N)c32)c1`, for which the inhibition was 2.05% in test [1], 1.94% in test [2] and -0.67% in test [3].
For `CCNc1cc(C(=O)N[C@@H](Cc2ccccc2)[C@H](O)CNCCC(C)c2ccccc2)cc(N2CCCC2=O)c1` (some centres undefined), in that order: 4.77%, 5.96% and 1.33%.
For `CC(=O)Nc1ccc(-c2nc3ccc(-c4nc5ccc(NC(C)=O)cc5[nH]4)cc3[nH]2)cc1`, in that order: 5.99%, 3.79% and 5.3%.
Take `COc1ccc(NC(=O)NC2CCN(c3ccnc4ccccc34)C2)cc1` (centres undefined): the inhibition in test [1] worked out at 0.52%; in test [2], 0.7%; in test [3], 2.29%.
With `O[C@H]1[C@H](OCc2ccc(-c3ccccc3)cc2)CC[C@@H]1N1CCCCC1`, the inhibition in test [1] was 0.73%; in test [2], 1.54%; in test [3], 8.6%.
The like results for `COc1ccc(Nc2ncc3c(-c4cccc(NC(=O)Cc5cccc(F)c5)c4)c[nH]c3n2)cc1OC` were, in that order, 5.69%, 3.23% and 4.39%.
For `CCN(CC)CCNC(=O)c1ccc(NC(=O)c2cc3c(C)nn(-c4ccc(Cl)cc4)c3s2)cc1`, in that order: 2.43%, 2.37% and 1.83%.
For `O=C(NCC1CCC(C(=O)NCc2cccc(C(F)(F)F)c2)CC1)c1ccc(O)c(-c2ccc(Cl)c(Cl)c2)c1` (centres undefined), in that order: 0.99%, 2.82% and 2.98%.
For `Cc1cc(N2CCCC2)nc(Nc2ccc(NC(=O)c3ccccc3F)cc2)n1`, the figures for the inhibition in test [1], in test [2] and in test [3] were 1.09%, 2.77% and -0.95%, respectively.
